This note sets out measurements from publication PMC5700166.

Common to all, as to experiment: protein-binding microarray (PBM); PBM: ~300 nM protein, 6 mM HEPES pH 7.8, 80 mM KCl, 0.5 mM EDTA, 0.5 mM EGTA, 6% glycerol, 35 ng/ul poly-dIdC, 1% milk, 1 h, room temperature; Ap Aiptasia and Nv Nematostella (sea anemones) / Co Capsaspora / Aq Amphimedon (sponge) / Dm Drosophila / Hu human; RHD is the Rel homology domain; high values mean tight binding
Details in all cases: dsDNA, one strand shown

One assay has as its target T1, GST-Ap-NF-kB RHD (Exaiptasia pallida (Aiptasia), UniProt A0A913YAJ5 2-422).
T1 sequence: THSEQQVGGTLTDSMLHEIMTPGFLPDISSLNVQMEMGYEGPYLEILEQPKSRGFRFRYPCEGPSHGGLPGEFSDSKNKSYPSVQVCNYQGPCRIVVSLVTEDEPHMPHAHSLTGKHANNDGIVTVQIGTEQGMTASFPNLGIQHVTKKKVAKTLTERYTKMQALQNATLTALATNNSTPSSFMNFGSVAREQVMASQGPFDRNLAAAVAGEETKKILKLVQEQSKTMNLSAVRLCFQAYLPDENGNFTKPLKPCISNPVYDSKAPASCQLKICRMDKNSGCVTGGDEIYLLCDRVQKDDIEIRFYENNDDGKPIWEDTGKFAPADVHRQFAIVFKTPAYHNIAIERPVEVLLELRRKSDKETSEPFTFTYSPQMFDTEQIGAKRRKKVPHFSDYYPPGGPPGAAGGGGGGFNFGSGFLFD

In assay [1] the target is T2, GST-Nv-NF-kB (Ser allele) (Nematostella vectensis, UniProt A7UNT2 2-411).
T2 sequence: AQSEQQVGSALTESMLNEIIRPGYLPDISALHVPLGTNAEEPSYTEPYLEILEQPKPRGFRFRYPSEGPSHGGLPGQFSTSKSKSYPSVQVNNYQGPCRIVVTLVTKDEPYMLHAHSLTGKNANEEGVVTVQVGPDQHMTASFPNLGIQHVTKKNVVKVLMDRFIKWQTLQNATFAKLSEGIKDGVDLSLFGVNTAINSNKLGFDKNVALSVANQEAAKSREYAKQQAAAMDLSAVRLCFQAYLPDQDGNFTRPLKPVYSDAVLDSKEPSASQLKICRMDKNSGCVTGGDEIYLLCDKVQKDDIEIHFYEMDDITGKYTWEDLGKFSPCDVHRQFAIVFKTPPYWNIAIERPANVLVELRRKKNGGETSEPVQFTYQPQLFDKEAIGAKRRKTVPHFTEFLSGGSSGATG

A further assay deals with T3, GST-Co-NF-kB (Capsaspora owczarzaki, UniProt F1ARL5 200-546).
T3 sequence: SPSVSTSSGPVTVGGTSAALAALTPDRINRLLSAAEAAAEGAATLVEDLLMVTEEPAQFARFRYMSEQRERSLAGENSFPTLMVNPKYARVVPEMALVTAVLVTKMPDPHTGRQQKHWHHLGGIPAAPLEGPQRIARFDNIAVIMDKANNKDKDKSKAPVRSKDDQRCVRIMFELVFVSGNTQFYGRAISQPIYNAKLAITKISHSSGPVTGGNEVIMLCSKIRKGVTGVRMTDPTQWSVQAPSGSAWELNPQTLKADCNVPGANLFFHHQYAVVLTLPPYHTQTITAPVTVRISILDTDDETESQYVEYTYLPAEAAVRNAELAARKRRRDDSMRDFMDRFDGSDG

Another assay concerns the target T4, GST-Dm-Relish (Drosophila melanogaster, UniProt Q94527 99-473).
T4 sequence: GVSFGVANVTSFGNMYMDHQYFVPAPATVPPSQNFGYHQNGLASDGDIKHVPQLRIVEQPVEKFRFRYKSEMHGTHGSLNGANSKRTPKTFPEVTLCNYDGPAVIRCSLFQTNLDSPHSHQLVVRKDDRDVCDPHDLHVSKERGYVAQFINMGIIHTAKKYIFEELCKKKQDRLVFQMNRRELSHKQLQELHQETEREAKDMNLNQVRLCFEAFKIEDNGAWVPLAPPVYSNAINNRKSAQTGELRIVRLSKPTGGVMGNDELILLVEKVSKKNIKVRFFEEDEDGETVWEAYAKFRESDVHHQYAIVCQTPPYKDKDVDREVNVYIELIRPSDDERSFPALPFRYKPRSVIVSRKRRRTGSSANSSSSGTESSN

For the next assay, the target named is T5, GST-Aq-NF-kB (Amphimedon queenslandica, UniProt A9Y5G7 2-389).
T5 sequence: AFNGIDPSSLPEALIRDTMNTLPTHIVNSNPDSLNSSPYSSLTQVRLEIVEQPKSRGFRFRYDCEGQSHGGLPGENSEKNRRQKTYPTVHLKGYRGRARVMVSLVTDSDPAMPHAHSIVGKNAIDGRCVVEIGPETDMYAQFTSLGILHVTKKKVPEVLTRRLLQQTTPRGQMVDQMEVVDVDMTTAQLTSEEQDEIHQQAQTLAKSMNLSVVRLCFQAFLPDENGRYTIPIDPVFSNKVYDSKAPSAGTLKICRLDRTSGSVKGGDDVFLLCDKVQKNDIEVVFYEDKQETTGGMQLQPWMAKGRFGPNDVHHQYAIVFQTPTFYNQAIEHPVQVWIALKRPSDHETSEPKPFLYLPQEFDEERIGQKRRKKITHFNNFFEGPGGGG

As to “CCGATTAACATCACTCCCCCCCATGATGTTAATCGGGTCTTGATTCGCTTGACGCTGCTG”, the binding signal was 5.11 z-score in the assay with GST-Ap-NF-kB RHD; 3.12 z-score in assay [1]; 6.71 z-score with GST-Co-NF-kB; 3.23 z-score with GST-Dm-Relish; 4.01 z-score in the assay with GST-Aq-NF-kB.

On to “CCGATTAACATCAGGACACCCCATGATGTTAATCGGGTCTTGATTCGCTTGACGCTGCTG”, for which the binding signal was determined as 1.22 z-score with GST-Ap-NF-kB RHD, 1.49 z-score in the assay with GST-Co-NF-kB, 1.93 z-score with GST-Dm-Relish and 1.61 z-score with GST-Aq-NF-kB.

Consider “CCGATTAACATCAATTCCCCCCCTGATGTTAATCGGGTCTTGATTCGCTTGACGCTGCTG”, for which the binding signal in the assay with GST-Ap-NF-kB RHD stood at 8.18 z-score; in assay [1], 7.32 z-score; with GST-Co-NF-kB, 8.87 z-score; with GST-Dm-Relish, 6.09 z-score; with GST-Aq-NF-kB, 6.45 z-score.

Regarding “CCGATTAACATCAGGTAACCCCATGATGTTAATCGGGTCTTGATTCGCTTGACGCTGCTG”, the binding signal stood at 3.05 z-score with GST-Ap-NF-kB RHD, 2.06 z-score with GST-Co-NF-kB, 6.29 z-score in the assay with GST-Dm-Relish and 2.29 z-score with GST-Aq-NF-kB.

As to “CCGATTAACATCATCCGCGGGAGTGATGTTAATCGGGTCTTGATTCGCTTGACGCTGCTG”, the figures for the binding signal in the assay with GST-Ap-NF-kB RHD, with GST-Co-NF-kB and in the assay with GST-Aq-NF-kB were 1.05 z-score, 1.38 z-score and 1.92 z-score, respectively.

Regarding “CCGATTAACATCATTTATCCCGGTGATGTTAATCGGGTCTTGATTCGCTTGACGCTGCTG”, the binding signal with GST-Ap-NF-kB RHD worked out at 1.16 z-score; with GST-Co-NF-kB, 2.85 z-score; in the assay with GST-Dm-Relish, 1.77 z-score; with GST-Aq-NF-kB, 1.14 z-score.

As for “CCGATTAACATCAGGGGGGGAAATGATGTTAATCGGGTCTTGATTCGCTTGACGCTGCTG”, the binding signal came to 6.79 z-score in the assay with GST-Ap-NF-kB RHD; 7.98 z-score in assay [1]; 10.2 z-score with GST-Co-NF-kB; 5.34 z-score with GST-Dm-Relish; 5.89 z-score with GST-Aq-NF-kB.

For “CCGATTAACATCAAGGGGGGGAATGATGTTAATCGGGTCTTGATTCGCTTGACGCTGCTG”, the binding signal stood at 6.62 z-score with GST-Ap-NF-kB RHD, 8.37 z-score with GST-Co-NF-kB, 4.96 z-score with GST-Dm-Relish and 5.81 z-score with GST-Aq-NF-kB.

On to “CCGATTAACATCACCCCCTCCCCTGATGTTAATCGGGTCTTGATTCGCTTGACGCTGCTG”, for which the binding signal with GST-Ap-NF-kB RHD amounted to 3.75 z-score; in the assay with GST-Co-NF-kB it was 4.75 z-score; in the assay with GST-Dm-Relish, 5.21 z-score; in the assay with GST-Aq-NF-kB, 4.84 z-score.

On to “CCGATTAACATCACGGGGTGGCCTGATGTTAATCGGGTCTTGATTCGCTTGACGCTGCTG”, for which the binding signal with GST-Ap-NF-kB RHD was found to be 1.24 z-score; in the assay with GST-Co-NF-kB, 1.78 z-score; with GST-Dm-Relish, 1.37 z-score; with GST-Aq-NF-kB, 1.55 z-score.

“CCGATTAACATCACCCCCCCTGATGATGTTAATCGGGTCTTGATTCGCTTGACGCTGCTG”: the binding signal in the assay with GST-Ap-NF-kB RHD was 4.83 z-score; in assay [1], 3.09 z-score; in the assay with GST-Co-NF-kB, 5.83 z-score; with GST-Dm-Relish, 4.63 z-score; with GST-Aq-NF-kB it was 4.51 z-score.

Take “CCGATTAACATCAGGGGGGGGAATGATGTTAATCGGGTCTTGATTCGCTTGACGCTGCTG”: the binding signal with GST-Ap-NF-kB RHD turned out to be 7.86 z-score; with GST-Co-NF-kB, 8.84 z-score; with GST-Dm-Relish, 5.27 z-score; with GST-Aq-NF-kB it was 5.65 z-score.

Turning to “CCGATTAACATCAAGGGGGGAAATGATGTTAATCGGGTCTTGATTCGCTTGACGCTGCTG”, the binding signal with GST-Ap-NF-kB RHD came out at 6.16 z-score; in assay [1], 8.51 z-score; with GST-Co-NF-kB it was 7.79 z-score; with GST-Dm-Relish, 4.47 z-score; with GST-Aq-NF-kB, 5.8 z-score.
